89 compounds from PubChem BioAssay AID743279 (National Center for Advancing Translational Sciences (NCATS), 2014) can be followed below.

The campaign covered roughly 360,000 compounds. About 17,000 (4.7%) were called active. About 5% were inconclusive and are not listed. Many of the other results were omitted from the sample, so actives are more common in it than they were. Unmarked numbers belong to inactive results. No stated cut-off is given here; in the data, active means activity change below about -50%; inconclusive means mostly about -30% to -49%; inactive means weaker than that.
On the % scale 0 is the no-effect control and ±100 the full control effect.

The nature of the assay: qHTS for Inhibitors of Inflammasome Signaling: IL-1-beta AlphaLISA Primary Screen. The following applies: THP-1 LPS/ATP IL-1B secretion, 16 h; at 57.5 µM, active compounds read low. Summed up:
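THP-1 cells pretreated 1 hr with compounds (up to 57.5 uM final), then stimulated with LPS (250 ng/mL final) plus ATP (1.25 mM final); secreted IL-1B measured by AlphaLISA after 16 hr, decreased signal indicating inhibition.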
On the technique in general: In qHTS, concentration-response curves come from the screen itself.
For the compound `COc1ccc(C(=O)C(OP(=O)(OC)OC)c2ccccc2OC)cc1` (centres undefined), the activity change is 0%.
Consider `CC1CCC(C(C)C)C(=O)/C1=C\c1ccc(NC(=O)CCC(=O)O)cc1` (centres undefined), for which the activity change is 0%.
For the compound `CC1Oc2ccccc2N(Cc2cccnc2)C1=O` (centres undefined), the activity change was -12.7%.
As to `O=c1c2c(nc3n1CCCCC3)sc1c(O)cccc12`, the activity change was 24.7%.
In the case of `COc1cc(OC)c(C(=O)NNC(=O)c2ccc(NS(=O)(=O)c3cccs3)cc2)cc1OC` it was -0.853%.
For the compound `CC(=O)N1CCN(S(=O)(=O)c2c(F)cc(F)c(Cl)c2F)CC1`, the activity change is -92.4% (active).
Consider `COC(=O)c1ccc(CSc2nnc(N)s2)o1`, for which the activity change was -16.4%.
Consider `COc1ccc(C(=O)COC(=O)COc2ccc(C)c(C)c2)cc1`, for which the activity change is 6.77%.
As to `CCOc1ccc(C(C)=O)cc1COC(=O)c1cnc(Cl)c(Cl)c1`, the activity change was -108% (active).
As for `CC(c1ccccn1)N(CCN(C)C)C(=S)Nc1ccccc1F` (centres undefined), the activity change was 0%.
In the case of `COc1ccc(OCC(O)CNC(=O)Nc2ccc(Cl)cc2)cc1` (centres undefined) it was 5.19%; in that of `Cc1cccc(C=CC(=O)c2ccc(Cl)cc2)c1`, -29.5%; in that of `CN(C)c1ccc(/C=N/NC(=O)c2ccc(Cn3cc(Br)cn3)o2)cc1`, -53% (active).
Turning to `c1ccc(Cc2ccc(OCCn3ccnc3)cc2)cc1`, the activity change is -57.5% (active).
Regarding `O[C@H]1CN(Cc2cccs2)[C@@H](c2ccc(Cl)cc2)C[C@@H]1n1cc(C2CC2)nn1`, the activity change is 30.3%.
With `COc1ccc(C(CNC(=O)c2cccc(S(=O)(=O)Nc3ccc(Br)cc3)c2)N(C)C)cc1` (centres undefined), the activity change is -12.1%.
On to `Cc1sc2ncnc(SCC(=O)NC3CCS(=O)(=O)C3)c2c1C` (centres undefined), for which the activity change is -4.05%.
Turning to `COc1ccc(-n2cnc3cc(NCc4ccco4)ccc32)cc1`, the activity change is -17.9%.
Regarding `CSc1ccccc1NC(=O)COC(=O)CCCOc1ccc(C)cc1`, the activity change was 13.8%.
Take `CCn1c(C)cc(=O)cc1-c1ccc(Cl)cc1`: the activity change is 12.5%.
With `Nc1nc2c(Br)ccc(Br)c2cc1C(=O)NCCc1ccccc1`, the activity change was 0%.
Take `COc1cc([N+](=O)[O-])ccc1NC(=O)COC(=O)CCOc1ccc(C)cc1`: the activity change was -81.7% (active).
For the compound `COc1ccccc1NC(=O)/C=C/C(N)=O`, the activity change was -100% (active).
As to `COc1ccc(C(C)=O)cc1COc1ccc(Cl)c(C)c1`, the activity change is -8.14%.
Take `COc1ccc(NS(=O)(=O)c2ccc(C(=O)Nc3c(C)n(C)n(-c4ccccc4)c3=O)cc2)cc1`: the activity change was -16.8%.
The figure for `O=C(NCC(c1ccco1)N1CCc2ccccc21)c1cccc(F)c1` (centres undefined) is -86.4% (active); for `CCOC(=O)C1=NN(c2ccc(Cl)cc2)/C(=C/C2=NCCc3cc(OC)c(OC)cc32)S1` it is -28.4%; for `CCN1C(=O)C(CC(=O)Nc2cc(C)ccc2C)SC1=Nc1ccc(S(N)(=O)=O)cc1` (centres undefined) it is -5.39%.
`Cc1cc(C)c2nc(-c3cccnc3)cc(C(=O)Nc3ccc(S(=O)(=O)Nc4onc(C)c4C)cc3)c2c1`: the activity change is 16.5%.
For the compound `O=C(COc1ccc(Br)cc1F)NC1CCN(Cc2ccccc2)CC1`, the activity change is -25.9%.
In the case of `O=C(O)C(=Cc1ccccc1[N+](=O)[O-])c1ccccc1` it was 12.6%; in that of `COc1ccccc1-n1nnnc1S(=O)(=O)Cc1ccc(Cl)cc1`, -119% (active).
Turning to `CN1CCn2cnc(C(=O)NCC(=O)OC(C)(C)C)c2C1=O`, the activity change is 3.21%.
For `Cc1nn(-c2ccccc2)c2c1C(=O)NC(=O)C(C)(C)C2`, the activity change was -17.4%.
Consider `O=C(CCN1C(=O)c2ccncc2C1=O)Nc1cc(F)ccc1F`, for which the activity change was 36.2%.
For the compound `CCCC(C(=O)OCCN(CC)CC)(c1ccccc1)c1ccccc1`, the activity change is -14.1%.
In the case of `CCOc1ccc(C(=O)CCC(=O)Nc2ccncc2)cc1`, the activity change is 2.33%.
The figure for `Cc1ccc2cc(CN(c3ccc(C)c(C)c3)S(C)(=O)=O)c(=O)[nH]c2c1` is -25.8%; for `O=C(CCCN1C(=O)/C(=C\c2ccccc2)SC1=S)Nc1ccccc1O` it is -71.6% (active); for `O=C(Nc1cccc(F)c1)N1C2CCC1CC(O)(c1cccnc1)C2` (centres undefined) it is 31.6%.
The figure for `COc1cc2cc(C(=O)N/N=C/c3cccc(OC)c3OC)[nH]c2cc1OC` is -70% (active); for `O=C(NC1CCN(Cc2ccccc2)CC1)c1cc(Br)c(Br)[nH]1` it is -123% (active); for `O=C(O)c1ccccc1Cc1ccc(F)c2ccccc12` it is 47.2%.
For the compound `COc1ccc(C(=O)/C=C/c2ccc(OC3CSC3)cc2)cc1`, the activity change was -99.6% (active).
The figure for `Cc1noc(C)c1COc1ccc(C(=O)NCCOc2ccccc2)cc1` is -10.6%.
In the case of `Cc1c(NC(=O)c2cc(-c3ccc(Br)cc3)on2)c(=O)n(-c2ccccc2)n1C` it was -16.8%; in that of `CCN1CCN(C(=O)CN(C)S(=O)(=O)c2ccc3ccccc3c2)CC1`, 20.4%; in that of `CCCCCCN1CCN(C2CN(Cc3cn(CCCCCC)nn3)S(=O)(=O)C2)CC1` (centres undefined), -17.7%.
In the case of `S=C(Nc1ccc(Br)cc1)NC1CCN(Cc2ccccc2)CC1` it was -96% (active).
Turning to `CCOc1ccc(C(=O)Nc2cccc(-c3ccc4nncn4n3)c2)cc1`, the activity change was 0%.
In the case of `COC(=O)c1c(C)[nH]c(C(=O)/C=C/c2ccc(Cl)cc2)c1C` it was -3.64%; in that of `COc1cccc(CC(=O)Nc2nc(-c3ccc(OC)c(OC)c3)cs2)c1`, -50.3% (active); in that of `CCCCc1nc2ccccc2c(NC(=O)CN2CCN(C)CC2)c1CCC`, -6.28%.
On to `CCN(C(=O)COC(=O)c1ccccc1O)c1cccc2ccccc12`, for which the activity change was -54.8% (active).
In the case of `COc1cccc(-c2ccc3c(c2)N(Cc2ccccc2OC)C(=O)C(C)S3)c1` (centres undefined), the activity change was 43.9%.
In the case of `O=C(NCCCn1ccnc1)c1ccccc1F` it was 8.56%; in that of `O=C(Oc1cccc(C(=S)N2CCOCC2)c1)c1cccc(Cl)c1`, -5.21%; in that of `CNC(=O)N1c2ccccc2C=Cc2ccccc21`, 0%.
`COc1ccc(Cn2c(=S)[nH]c3cc(C(=O)N4CCCCC4)ccc3c2=O)cc1`: the activity change is 11.3%.
In the case of `CS/C(=C\[N+](=O)[O-])Nc1ccc(C)cc1` it was -131% (active).
`CCOC(=O)N1CCC(N2Cc3cccc(C(=O)Nc4ccc(S(=O)(=O)N(CC)CC)cc4)c3C2=O)CC1`: the activity change was 63.8%.
In the case of `CCc1nc2c(OCc3ccc(F)c(F)c3)cccn2c1N(C)C(=O)c1ccco1` it was 10.9%; in that of `O=C(NCc1ccco1)/C(=C\c1cccc([N+](=O)[O-])c1)NC(=O)c1ccco1`, 29.6%.
For `CC(OC(=O)c1ccccc1NCCO)C(=O)Nc1ccnn1C(C)C` (centres undefined), the activity change was 0%.
For `C=CCNc1nc(N)c([N+](=O)[O-])c(NC2CCCCC2)n1`, the activity change is 66.3%.
In the case of `Cc1cc(C)cc(NS(=O)(=O)Cc2ccccc2)c1` it was -5.28%; in that of `Cc1ccc2c(c1)C1CN(C)CCC1N2S(=O)(=O)c1cccc(F)c1` (centres undefined), -15.5%.
In the case of `Cc1ccc(S(=O)(=O)N2CCCC2C(=O)OCc2nc3sc(C)c(C)c3c(=O)[nH]2)cc1` (centres undefined) it was -4.97%; in that of `CCOc1cc(/C=C2\C(=N)N3N=C(C)SC3=NC2=O)ccc1OCCOc1ccccc1`, 4.36%; in that of `CCOc1ccc2[nH]c(=O)c(CN(Cc3nnnn3CCc3ccccc3)CC3CCCO3)cc2c1` (centres undefined), -29.1%.
As to `O=C(c1ccc2c(c1)C(=O)N(Cc1ccncc1)C2=O)N1CCN(S(=O)(=O)c2ccc(OC(F)(F)F)cc2)CC1`, the activity change was 8.07%.
`CCC(CO)Oc1cc(NC(=O)c2ccc(Cl)cc2)c2ncn(C(C)C)c2c1` (centres undefined): the activity change was -3.64%.
On to `COc1c(O)cccc1-c1nnn(CCC(=O)OCC(=O)c2ccccc2)n1`, for which the activity change is 14.4%.
Take `NS(=O)(=O)c1ccc(NC(=O)COC(=O)CCc2c[nH]c3ccccc23)cc1`: the activity change is 0%.
Consider `CC(OC(=O)C1CC(=O)N(Cc2ccccc2)C1)C(=O)Nc1ccccc1[N+](=O)[O-]` (centres undefined), for which the activity change is 16.6%.
As to `Cc1nn(CC(=O)Nc2ccc(F)cc2)c(=O)c2ccccc12`, the activity change was -1.55%.
With `COc1cc(/C=C/c2ccc(/C=C/c3cc(OC)c(OC)c(OC)c3)cc2)cc(OC)c1OC`, the activity change was 94.5%.
As for `Cc1ccc(S(=O)(=O)N2CCN(C(=O)Cc3sc(C)nc3-c3ccc(F)cc3)CC2)c(C)c1`, the activity change was -50.5% (active).
In the case of `CC1(C(=O)NS(=O)(=O)Cc2cccc(Cl)c2)CCN1C(=O)Cc1ccccc1` (centres undefined) it was 3.48%.
In the case of `COc1ccc(-c2cc(C(=O)NCCCN3CCCC3=O)c3ccccc3n2)cc1OC`, the activity change was 0%.
For the compound `O=S1(=O)CC(N2CCN(CCO)CC2)CN1C1CCCC1` (centres undefined), the activity change is -8.55%.
As for `C=CCn1c(=O)n(C)c2c(=O)n(C)c(=O)n(C)c21`, the activity change was -2.57%.
Consider `Cc1c(NC(=O)Nc2ccccc2Cl)sc(=S)n1C`, for which the activity change is -4.03%.
In the case of `COc1cccc(/C=C2\SC(=S)N(CCCC(=O)N3CCOCC3)C2=O)c1` it was -22.2%; in that of `Cc1ccc(C(CNC(=O)Nc2ccccc2)N2CCN(C)CC2)cc1` (centres undefined), -19.3%; in that of `CCCSC(=S)NC1CCS(=O)(=O)C1` (centres undefined), -105% (active).
In the case of `Nc1nnc(SCC(=O)Nc2ccc3nc(SCC(=O)Nc4ccccc4)sc3c2)s1` it was -29.4%; in that of `COc1ccc(CC(=O)NC(C)c2ccc(Cl)c(Cl)c2)cc1S(=O)(=O)N1CCOCC1` (centres undefined), -9.07%; in that of `CCOCCC(=O)Nc1ccc2c(c1)c(=O)n(C)n2-c1ccc2ccccc2c1`, 87.4%.
